The values that follow come from PubChem BioAssay.

Structures are written as SMILES. Activity calls are given as the source filed them. Unless noted, no rule for the calls is given here.

Experiment [1] in a line: resazurin metabolic signal in HepG2 cells – cell-based, resazurin fluorescence, 24 h, PK04 Diversity Set, profiling panel (AID 1172). Also: test concentration not given here. Particulars: HepG2 viability, higher = more signal. A general note: The colour change of resazurin is a common sign of viable cells or microbes.
The nature of experiment [2]: budding yeast growth changes without added modifier – OD600, strain BY4716, 24 h, basal condition, primary screen (AID 1173). Conditions: S. cerevisiae BY4716 growth, OD600, 24 h; higher = more signal, called active from +8 up or from −8 down.
A short description of experiment [3]: viability profiling in MM1S myeloma cells – cell-based, resazurin fluorescence, basal, 24 h, PK04 Diversity Set, profiling panel (AID 1174).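 Also: MM1S multiple myeloma cell line; test concentration not given here.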 Particulars: higher = more signal, called active from +8 up or from −8 down.
Experiment [4] deals with Dihydroorotate dehydrogenase (quinone), mitochondrial (Plasmodium falciparum (isolate 3D7)) (UniProt Q08210). In words: inhibition of P. falciparum DHODH – biochemical, C-terminal His tag, absorbance 600 nm, primary screen (AID 1175).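 Also: recombinant parasite enzyme with a five histidine tag at its C terminus; test concentration not given here.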 Conditions: PfDHODH enzyme, DCIP absorbance 600 nm; higher = more signal, called active from +8 up or from −8 down.
Dihydroorotate dehydrogenase (quinone), mitochondrial (Plasmodium falciparum (isolate 3D7)), sequence (Q08210 whole entry, looked up): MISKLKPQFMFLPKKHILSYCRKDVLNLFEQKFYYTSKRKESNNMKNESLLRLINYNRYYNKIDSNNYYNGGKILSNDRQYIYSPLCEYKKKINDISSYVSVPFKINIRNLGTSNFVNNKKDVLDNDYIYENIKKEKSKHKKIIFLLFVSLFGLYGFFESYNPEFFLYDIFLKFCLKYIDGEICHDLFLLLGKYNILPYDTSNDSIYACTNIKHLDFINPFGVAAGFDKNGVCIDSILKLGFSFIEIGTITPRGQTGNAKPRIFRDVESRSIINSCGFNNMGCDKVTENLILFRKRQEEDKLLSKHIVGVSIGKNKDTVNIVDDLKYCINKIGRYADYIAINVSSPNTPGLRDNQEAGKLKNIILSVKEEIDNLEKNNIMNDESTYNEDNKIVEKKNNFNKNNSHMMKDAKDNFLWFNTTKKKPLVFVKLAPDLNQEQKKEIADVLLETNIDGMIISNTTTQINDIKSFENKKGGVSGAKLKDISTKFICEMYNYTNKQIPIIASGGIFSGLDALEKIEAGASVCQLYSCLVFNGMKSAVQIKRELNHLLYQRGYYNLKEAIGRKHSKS
A short description of experiment [5]: inhibition of PAO1 biofilm formation – strain PAO1, LB-PBS medium, absorbance 600 nm, primary screen (AID 1176). Also: test concentration not given here. Conditions: P. aeruginosa PAO1 growth/biofilm, A600, 12 h; higher = more signal.
Experiment [6] can be described thus: growth modulation of vineyard yeast isolate – strain RM11-1a, OD600, basal, 24 h, primary screen (AID 1177).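 Also: cultures grown under basal conditions with no added stressor; test concentration not given here.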 Conditions: S. cerevisiae RM11-1a growth, OD600, 24 h; higher = more signal, called active from +8 up or from −8 down.
Experiment [7] can be described thus: growth of efflux-deficient E. coli DRC39 – strain DRC39, OD650, 24 h, E. coli filamentation inducers, primary screen (AID 1178).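 Also: growth measured as culture turbidity by optical density at 650 nm; test concentration not given here.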 Particulars: E. coli DRC39 acrAB, higher = more signal, called active from +8 up or from −8 down.
Experiment [8] is described as follows: growth of efflux-deficient E. coli DRC39 – strain DRC39, OD650, 48 h, E. coli filamentation inducers, primary screen (AID 1179).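 Also: screen aims at cell division blockers that make cells filament.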 Particulars: E. coli DRC39 delta-acrAB growth, higher = more signal, called active from +8 up or from −8 down.
Experiment [9] in a line: viability profiling in RPMI8226 myeloma cells – cell-based, resazurin fluorescence, basal, 24 h, PK04 Diversity Set, profiling panel (AID 1180).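 Also: RPMI8826 multiple myeloma cell line at 5000 cells per well; test concentration not given here.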 Particulars: higher = more signal.
The target of experiment [10] is E3 ubiquitin-protein ligase XIAP (Homo sapiens) (UniProt P98170). The experiment is described as follows: small molecules binding XIAP protein – biophysical, small-molecule microarray, fluorescence 635 nm, primary screen (AID 1181).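 Also: score merges 667 nm emission and signal to noise over triplicate slides.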 Particulars: higher = more signal.
E3 ubiquitin-protein ligase XIAP (Homo sapiens), sequence (P98170 whole entry, looked up): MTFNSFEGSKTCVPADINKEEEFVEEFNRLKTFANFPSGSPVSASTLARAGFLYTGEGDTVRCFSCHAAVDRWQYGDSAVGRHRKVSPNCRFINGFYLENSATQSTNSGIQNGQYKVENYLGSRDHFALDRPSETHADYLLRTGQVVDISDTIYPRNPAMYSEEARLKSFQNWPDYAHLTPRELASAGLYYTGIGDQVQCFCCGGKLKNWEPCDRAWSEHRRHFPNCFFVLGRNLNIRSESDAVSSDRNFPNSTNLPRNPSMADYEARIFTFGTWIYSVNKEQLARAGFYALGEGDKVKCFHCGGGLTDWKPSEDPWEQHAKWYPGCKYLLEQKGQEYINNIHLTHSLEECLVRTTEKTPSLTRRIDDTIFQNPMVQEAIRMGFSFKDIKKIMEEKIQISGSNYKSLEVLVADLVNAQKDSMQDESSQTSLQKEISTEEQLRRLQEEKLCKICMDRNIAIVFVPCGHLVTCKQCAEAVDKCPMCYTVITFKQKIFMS

`CC(C)(C)N1C(=O)[C@H]2[C@H]3[C@H](O)[C@H](O)CC(=O)[C@@H]3CC[C@H]2C1=O`: the z-score in experiment [1] was -0.0291; in experiment [2] it was -0.693 (inactive); in experiment [3], -0.0757 (inactive); in experiment [5], 0.27 (inactive); in experiment [6], -0.736 (inactive); in experiment [7], -0.268 (inactive). The z-score is -0.653 (inactive) in experiment [8] and -0.0415 in experiment [9]. Further, the composite z-score in experiment [4] is -0.251 (inactive); in experiment [10], -0.177.

As to `O=C(NN=C1C[C@@H](O)[C@@H](O)[C@@H]2[C@@H]3C(=O)N(C4CCCCC4)C(=O)[C@@H]3CC[C@@H]12)OCc1ccccc1`, the z-score in experiment [1] is -0.141; in experiment [2] it was -0.922 (inactive); in experiment [3], -0.0864 (inactive); in [5], -0.814 (inactive); in experiment [6] it was 0.0487 (inactive); in [7], 0.193 (inactive). The z-score is 0.332 (inactive) in experiment [8] and -0.678 in experiment [9]. The values for the composite z-score in experiment [4] and in [10] were -0.223 (inactive) and -0.505, respectively.

As to `O=C1CCCC(C2=CCCCC2=O)C1` (stereo not given), the z-score was -0.575 in experiment [1]; 0.0749 (inactive) in [2]; -1.83 (inactive) in experiment [3]; 0.663 (inactive) in experiment [5]; 0.541 (inactive) in experiment [6]; 0.998 (inactive) in experiment [7]. Further, the z-score in [8] is 0.524 (inactive); in experiment [9], -1.01. Further, the composite z-score in experiment [4] was 0.153 (inactive); in [10], 0.197.

`COC(=O)[C@H]1O[C@@H](c2c(OC)c(OC)c(C)c(OC)c2OC)[C@H](C)[C@@H](O)[C@H]1C`: the z-score in experiment [1] is -0.617; in experiment [2] it was -0.615 (inactive); in experiment [3], -1.76 (inactive); in [5], 0.417 (inactive); in experiment [6] it was 0.275 (inactive); in experiment [7] it was 0.968 (inactive). Also, the values for the z-score in [8] and in [9] were 0.926 (inactive) and -0.456, respectively. Also, the composite z-score in experiment [4] was -0.0757 (inactive); in experiment [10], -0.13.

For the molecule `COC(=O)CC=C[C@@H](C)[C@@H](C=NO[C@@H]1O[C@H](COC(C)=O)[C@@H](OC(C)=O)[C@H](OC(C)=O)[C@H]1OC(C)=O)NS(=O)(=O)c1ccc(C)cc1`, the z-score in experiment [1] was 0.22; in experiment [2] it was 0.653 (inactive); in experiment [3], -1.04 (inactive); in experiment [5], 0.298 (inactive); in experiment [6], -0.186 (inactive); in experiment [7] it was -1.8 (inactive). Also, the figures for the z-score in experiment [8] and in experiment [9] were -0.57 (inactive) and -0.437, respectively. The composite z-score in experiment [4] is -0.069 (inactive); in [10], -0.177.

Turning to `Cc1cc2c(c(=O)o1)[C@@H](O)[C@H]1O[C@H]1C2=O`, the z-score was -0.721 in experiment [1]; -0.582 (inactive) in [2]; 0.166 (inactive) in experiment [3]; -0.67 (inactive) in [5]; 0.322 (inactive) in experiment [6]; -0.729 (inactive) in experiment [7]. The z-score is -1.26 (inactive) in experiment [8] and -0.535 in experiment [9]. Further, the composite z-score was 0.664 (inactive) in experiment [4] and 0.13 in [10].

On to `CCOC(=O)[C@H](Cc1ccccc1)NC(=O)CCC1CC(OC(=O)NCCc2ccc(F)cc2)CC2(CCCC(COC(=O)NCCOC)O2)O1` (stereo not given in full), for which the z-score is -0.154 in experiment [1]; -0.664 (inactive) in experiment [2]; -0.195 (inactive) in experiment [3]; 0.487 (inactive) in experiment [5]; 0.128 (inactive) in experiment [6]; 1.21 (inactive) in [7]. Besides, the z-score in [8] was 0.195 (inactive); in experiment [9], 0.673. Further, the composite z-score was -1.47 (inactive) in experiment [4] and -0.242 in experiment [10].

With `O=C1C[C@@H](O)[C@@H](O)[C@@H]2[C@@H]3C(=O)N(Cc4ccc5c(c4)OCO5)C(=O)[C@@H]3CC[C@H]12`, the z-score in experiment [1] was 0.201; in [2], 0.0442 (inactive); in experiment [3] it was -0.0254 (inactive); in [5] it was -0.0121 (inactive); in [6] it was -0.545 (inactive); in experiment [7] it was -0.494 (inactive). Moreover, the z-score in experiment [8] is -0.389 (inactive); in [9], -0.0372. Moreover, the results for the composite z-score in experiment [4] and in experiment [10] were -0.564 (inactive) and -0.152, respectively.

As to `CO[C@H]1COC(=O)CC=C[C@@H](C)[C@H](NS(=O)(=O)c2ccc(C)cc2)COC(=O)CCC[C@@H]1C`, the z-score is 0.703 in experiment [1]; -0.99 (inactive) in experiment [2]; 1.01 (inactive) in [3]; -0.361 (inactive) in experiment [5]; -0.5 (inactive) in [6]; 0.0468 (inactive) in [7]. Also, the z-score in experiment [8] is 0.0191 (inactive); in [9], 0.545. For the same molecule, the composite z-score in [4] was -0.242 (inactive); in experiment [10], 0.0797.

As for `COc1cccc([C@H]2Oc3ccc(OC)cc3C(=NOC[C@@H](C)[C@H](OCc3ccccc3)C(C)C)[C@@H]2O)c1`, the z-score in experiment [1] is -0.214; in experiment [2], 0.635 (inactive); in [3], -0.0524 (inactive); in [5], 0.347 (inactive); in experiment [6], 0.846 (inactive); in [7], 0.221 (inactive). For the same molecule, the results for the z-score in experiment [8] and in [9] were -1.18 (inactive) and 0.0541, respectively. Also, the composite z-score in experiment [4] was -0.212 (inactive); in experiment [10], 0.0015.

As to `C[C@H]1COC(=O)[C@@H]2CCCN2C(=O)[C@@H](C)COC(=O)[C@H](Cc2ccccc2)NC1=O`, the z-score is 0.409 in experiment [1]; 0.0852 (inactive) in experiment [2]; -0.208 (inactive) in [3]; -0.348 (inactive) in experiment [5]; -0.231 (inactive) in experiment [6]; 0.0861 (inactive) in experiment [7]. Further, the z-score is 0.503 (inactive) in [8] and 0.586 in [9]. The composite z-score in [4] was -0.926 (inactive); in experiment [10], 1.05.

Regarding `O=C1C[C@@H](O)[C@@H](O)[C@@H]2[C@@H]3C(=O)N(C[C@@H]4CCCO4)C(=O)[C@@H]3CC[C@@H]12`, the z-score in experiment [1] was -0.429; in experiment [2], 0.0532 (inactive); in experiment [3] it was -0.272 (inactive); in [5] it was 0.565 (inactive); in [6] it was -0.129 (inactive); in [7], 0.469 (inactive). Moreover, the z-score is 0.582 (inactive) in experiment [8] and -0.12 in experiment [9]. Moreover, the composite z-score was 0.204 (inactive) in [4] and -0.0989 in [10].

For the molecule `COc1ccc(COC(=O)NN=C2C[C@@H](O)[C@@H](O)[C@@H]3[C@@H]4C(=O)N(Cc5ccccc5)C(=O)[C@@H]4CC[C@H]23)cc1`, the z-score in [1] is 1.35; in [2] it was 0.3 (inactive); in [3], 1.28 (inactive); in experiment [5] it was 0.07 (inactive); in experiment [6], -0.629 (inactive); in experiment [7], 0.426 (inactive). The z-score was -0.463 (inactive) in experiment [8] and 0.635 in [9]. The results for the composite z-score in experiment [4] and in [10] were -0.307 (inactive) and 0.152, respectively.
